# In the library only some 3.8% were active in any assay of this set; here they are far more common.
# NALP1 inh – NALP1 inhibition; inhibition, % at 10 µM; S. cerevisiae NALP1/ASC/caspase-1 growth, X-gal OD620, 72 h; 280,000 compounds, 0.61% hits; in the data active = inhibition mostly above about 24%, no sharp cut-off; inactive = mostly below about 32%
# HSF1 inhib – HSF1 inhibition; NIH3T3-HGL HSE-luciferase, MG132-induced, luminescence 8 h; hits give low values; activity change, negative = inhibition, % at 7.5 µM (by protocol); 300,000 compounds, 0.77% hits;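 active = more than half of replicate wells show activity change below -50%, luminescence cut by over half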;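 also: luciferase reports HSF-1 transcriptional activity via heat shock element; 0% = median of DMSO wells and -100% = zero luminescence signal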
# p-CIP stab down – p/CIP protein destabilization | Q05BA5 | F442A p/CIP-EGFP cells, EGFP fluorescence, 16 h | decrease of EGFP signal, % at 10 µM | 290,000 compounds, 0.01% hits | AID 1984;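 active = EGFP signal decrease of at least 30% at 10 µM or well 3 SD below plate mean, unless failing retest; inactive = the rest, including hits failing retest or dose response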
# HSP90 inh – blocks HSP90-mediated luciferase refolding in reticulocyte lysate | inhibition, % at 5.6 µM | Rabbit reticulocyte lysate, luciferase refolding luminescence, 3 h | 290,000 compounds, 0.91% hits;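 active = inhibition above the screen-wide mean plus 3 SD, computed separately per campaign, cut at about 16% in these data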;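 also: 0% = DMSO wells and 100% = 60 µM geldanamycin wells; inhibitors lower the luminescence because luciferase stays unfolded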
# HSF-1 act – increases HSF-1 driven luciferase reporter signal; NIH3T3-HGL HSF-1 luciferase reporter, MG132, 8 h; 100% = twice DMSO control signal; activation, % at 9 µM; 300,000 compounds, 1.7% hits; AID 504408;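 active = mean replicate activation of at least 50% with a set share of replicates each reaching 50%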;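 also: 0% = median of the neutral control wells and 100% = twice that signal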
# Hsp70 act – switches on Hsp70 transcription; HeLa Hsp70 promoter luciferase reporter, luminescence; scaled: vehicle 0, proteasome-inhibitor control 100%; 200,000 compounds, 0.04% hits; AID 1203; activation, % at 10 µM;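 active = activation above the mean across all tested compounds plus 3 SD, cutoff set per campaign, cut at about 5.5% in these data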;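 also: 100% = MG132 at 30 µM as the positive control and 0% = DMSO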
# Active calls of the source: *; ? = inconclusive; / = not tested or not shown.
SMILES,NALP1 inh,HSF1 inhib,p-CIP stab down,HSP90 inh,HSF-1 act,Hsp70 act
COc1cccc(CNCCNC(=O)c2nonc2N)c1,17.1,2.7,-5.9,-1.1,12.4,-0.2
O=S(=O)(c1cc(Cl)ccc1Cl)N1CCC2(CC1)OCCO2,13.2,-71.6*,-12.3,2.3,-77.8,/
O=[N+]([O-])c1ccc(-c2nc(-c3ccncc3)no2)cc1,/,31.2,-9.7,1.5,65.0*,/
CCOc1ccc(S(=O)(=O)NCCC(=O)NCCOc2ccccc2OC)cc1,/,3.2,/,/,-6.5,/
CCn1c(SCCOc2ccc(Cl)cc2)nnc1-c1cccs1,1.4,18.9,-15.0,9.2,60.7*,0.4
O=C(O)/C=C\C(=O)Nc1ccccc1C#Cc1ccc(Br)cc1,32.9,13.7,-1.7,-3.5,55.6*,0.1
CCC(C)(C)NC(=O)C(c1ccc(C)cc1)N(Cc1cccs1)C(=O)c1ccc2c(c1)OCCO2 (stereo not drawn),0.7,22.5,2.1,-0.7,55.2*,-0.3
COCCNc1nc(-c2cc3ccccc3o2)cs1,34.0,14.4,-25.6,6.8,56.4*,0.5
CCOc1cc(N2CCOCC2)c(OCC)cc1NC(=O)Cc1cccc2ccccc12,22.1,74.4,4.0,-6.4,121.2*,-0.3
COc1ccc(CCNC(=O)CN(Cc2ccc(Cl)cc2)S(C)(=O)=O)cc1OC,28.5*,-1.3,-15.1,-1.4,2.0,/
COC(=O)c1ccc(COc2ccccc2/C=C(\C#N)C(=O)Nc2ccccc2C)cc1,24.9,-0.9,7.0,4.2,-4.7,0.0
Cc1cc(=O)n(CCO)c(O)c1C#N,7.9,-1.4,8.7,8.6,10.1,-0.1
C/C(CC(=O)Nc1ccc2c(c1)OCO2)=N\NC(=O)c1ccc(N)cc1,0.8,5.5,-4.7,-2.1,25.1,/
CCn1cc(SCC(=O)Nc2cc(C)on2)c2ccccc21,31.4,-58.9*,-5.3,2.0,-65.0,-0.3
CN(C)S(=O)(=O)c1ccc(S(=O)(=O)N2CCCC(C(=O)NC3CCCC3)C2)cc1 (stereo not drawn),14.6,-6.0,-21.6,-1.7,11.1,/
COC(=O)Cc1ccc2sc(-c3ccccc3)nc2c1,22.1,29.8,-7.2,-2.8,61.5*,0.1
COc1ccc(-c2coc3cc4oc(=O)c(CC(=O)O)c(C)c4cc23)cc1,5.9,20.8,-5.1,2.3,71.0*,/
Cc1nc(N2CCC(C)CC2)c2c(C)c(C(=O)Nc3ccc(C(F)(F)F)cc3)sc2n1,-3.8,3.0,0.6,0.1,8.3,0.5
O=C(CCn1c(=O)oc2ccccc21)Nc1ccc2c(c1)OCCO2,-6.3,11.0,1.3,/,5.2,/
COc1ccc(C23CC4CC(CC(C(=O)O)(C4)C2)C3)c(F)c1,19.1,-1.6,-7.7,0.9,2.1,/
COCCn1c(SCC(=O)c2cc(C)n(C)c2C)nc2ccccc2c1=O,-21.8,-72.3*,-4.9,-2.0,-77.2,0.1
O=C(O)c1ccc(NS(=O)(=O)c2ccc(N3C(=O)CCC3=O)cc2)cc1,13.0,-5.9,-7.3,-0.6,12.3,/
Cc1cc(-c2ccccc2)c2ccc(NC(=O)C(C)(C)C)nc2n1,24.0,-61.9*,-15.4,2.8,-69.5,/
O=C(COC(=O)c1ccc(Cl)nc1)c1ccc2c(c1)OCCO2,-3.4,40.8,16.6,5.5,65.2*,0.2
C[C@@H]1CN(Cc2nc(-c3cnccn3)no2)C[C@H](C)O1,-5.9,-12.2,12.0,-0.4,-23.0,-0.3
SMILES,NALP1 inh,HSF1 inhib,p-CIP stab down,HSP90 inh,HSF-1 act,Hsp70 act
O=C(CSc1n[nH]c(-c2ccccc2)n1)Nc1ccc(F)cc1F,9.6,0.5,-23.2,2.8,-10.7,/
ClC(Cl)c1nnc(-c2ccccc2)c(-c2c[nH]c3ccccc23)n1,23.3,20.0,-7.0,0.1,56.9*,-0.2
Cc1nn(-c2ccccc2)c(Cl)c1CN(C(=O)CCl)c1ccc(Cl)cc1,-15.9,-86.4*,-1.7,0.3,-85.0,-0.3
CCCCCNc1nc(-c2ccccc2)cs1,10.6,18.9,0.5,5.3,55.3*,-0.2
COC(=O)c1ccc(C(=O)Nc2ccc3c(c2)C(=O)NC3=O)cc1,/,2.4,-17.7,2.6,-1.8,/
COc1ccc(CNC(=O)CN2C(=O)C(C)N(c3ccc(C)cc3)C2=O)cc1 (stereo not drawn),1.1,16.3,2.3,0.5,53.9*,0.1
CNC(=O)COc1coc(CN2CCN(C(=O)c3ccco3)CC2)cc1=O,/,-4.0,/,/,0.1,/
Clc1ccc2nc(N3CCN(c4ccccc4)CC3)sc2c1,-91.7,39.9,-3.4,0.4,?,0.2
O=C(Cn1nnc(-c2ccccc2NC(=O)c2ccccc2F)n1)NC1CCCC1,0.8,-8.7,-0.6,2.3,3.0,-0.2
CCN1C(=O)[C@@H]2[C@H](C1=O)[C@@H]1CC(C(=O)OC)=C[C@@H](C(=O)OC)C3C1=C(C(=O)C3(CC)CC)[C@@H]2C (stereo partly drawn),/,3.5,/,/,1.2,/
C=CCn1c(=O)c(C(=O)Nc2ccccc2C)c(O)c2ccccc21,13.7,32.5,7.6,-0.5,75.3*,/
O=c1c(-c2ccco2)[n+]([O-])c2ccccc2n1OCc1ccccc1,37.0*,19.5,-3.7,0.7,35.5,0.1
COc1ccc(C(=O)/C=C/C(=O)N(CC(=O)NC2CCCCC2)Cc2cccs2)c(O)c1,1.5,/,-13.7,2.2,/,0.3
O=C(NCc1ccccc1Cl)c1cc([N+](=O)[O-])ccc1Cl,15.9,7.6,3.2,0.2,5.7,-0.1
O=[N+]([O-])c1cccc(-c2ccc(C(=S)N3CCOCC3)o2)c1,14.0,48.7,4.7,0.6,79.4*,0.4
C/C(=N\NC(=O)c1ccoc1C)c1cccc2ccccc12,1.9,31.0,-6.8,2.5,57.3*,/
COc1ccc(C)cc1S(=O)(=O)N(C)CC(=O)N1CCCCCC1,1.6,-6.9,-11.1,-0.8,-2.8,0.3
COc1ccc(N2CCN(C(=O)Cc3ccc(C)cc3)CC2)cc1,-7.0,11.8,-5.7,-2.4,39.3,/
CCn1cc(C(=O)NCC(OC)OC)c(=O)c2cc(S(=O)(=O)N(C)C3CCCCC3)ccc21,9.2,-5.6,8.0,-0.6,-0.8,/
CN(CC(=O)Nc1ccc(Cl)cc1)C(=O)CCC1CCCC1,11.4,-2.0,-4.5,-3.2,2.3,/
CC(C)(C)C(=O)Nc1sc2c(c1C#N)CCN(Cc1ccccc1)C2,14.2,17.7,-35.5,-2.6,57.2*,/
Brc1ccc2nc(N3CCN(c4ccccc4)CC3)sc2c1,-25.7,41.1,-4.7,-2.4,73.1*,-0.5
COc1cccc(OCc2cc(C(=O)N(C)Cc3nc4ccccc4[nH]3)no2)c1,-29.4,32.4,-3.5,0.3,61.2*,/
CCN(C(=O)COC(=O)c1cc(-c2ccccc2)nc2c1c(C)nn2-c1ccccc1)C1CCS(=O)(=O)C1 (stereo not drawn),1.7,-0.8,6.9,0.0,0.0,-0.3
COc1ccc(N2CCN(C3=CC(=O)N(c4cccc(Cl)c4)C3=O)CC2)cc1,23.5*,5.0,-2.3,-2.4,30.5,-0.5
COc1ccc(CC2SC(=Nc3ccc(F)cc3)NC2=O)cc1 (stereo not drawn),0.7,0.9,-10.8,3.5,-4.7,-0.2

# Screening results: PubChem BioAssay, several laboratories
